# Several values for one entry are separate records, joined by “and”; a condition that tells them apart may be missing. Identical values can stand only once. Activity calls are given as the source filed them.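 Rule for the calls, unless noted: active = normalized viability below 100% at a tested concentration; inactive = the rest.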
# Assays:
# [1] = stimulators of nuclear beta-catenin in C2C12, primary screen, imaging, WNT3A-conditioned medium, mouse C2C12, NPC library (AID 1117326; in the data active = nuclear beta-catenin stimulation mostly above about 4.2%, no sharp cut-off; inactive = mostly below about 10%); conditions: stronger effect = higher value
# [2] = stimulators of insulin release from INS-1E, primary screen, cell-based, 5 mM glucose, NPC library (AID 1117329;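 active = compound raises insulin release from rat beta cells at 5 mM glucose, no numeric limit stated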); conditions: rat INS-1E insulin secretion, at 10 µM, stronger effect = higher value
# [3] = growth inhibition of GSK3B-pretreated HCT116 cells – cell-based, CellTiter-Glo, 0.2 to 20 µM (AID 1117336;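 active = compounds lowering colon cancer cell viability after pretreatment blocking the GSK3B kinase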); conditions: HCT116 viability after GSK3B inhibitor, at 20 µM, stronger effect = higher value
# [4] = inhibition of endothelial tube formation, primary screen, imaging, VEGF stimulated, CD31 staining, tube area, NPC library (AID 1117340;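 active = compound that reduces growth-factor-driven endothelial tube area in a mixed cell culture, no cutoff stated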); conditions: VEGF-stimulated ADSC/ECFC co-culture, at 10 µM, stronger effect = higher value
# [5] = glucagon-like peptide 1 release enhancers, primary assay, NCI-H716 cell line, NPC library (AID 1117341;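 active = compound raises GLP1 secretion from the human gut endocrine cells, with no numeric limit stated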); conditions: NCI-H716 cells, at 10 µM, stronger effect = higher value
# [6] = HCT116 colon cancer cell growth inhibition, primary screen, CellTiter-Glo luminescence, NPC library (AID 1117342;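 active = compounds that lower survival of HCT116 colon cancer cells in the luminescence readout, no numeric limit stated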); conditions: at 20 µM (top of the series)
# [7] = CellTiter-Glo luminescent readout of SW480 viability loss, NPC library primary (AID 1117343;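 active = compounds that lower viability of the colon cancer cells in the luminescence readout, with no numeric limit stated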); conditions: CellTiter-Glo luminescence; at 20 µM (top of the series)
# [8] = decreased DLD-1 cellular survival, CellTiter-Glo luminescent readout, NPC compound collection, primary HTS (AID 1117346;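 active = compounds that lower survival of DLD-1 colon cancer cells in the luminescence readout, no cutoff given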); conditions: DLD-1 viability, CellTiter-Glo luminescence; at 20 µM (top of the series)
# [9] = target: 6-phosphogluconate dehydrogenase, decarboxylating (Homo sapiens) (UniProt P52209); test: 6PGD enzyme inhibitors, primary screen, biochemical, human, recombinant enzyme, NADPH absorbance (AID 1159550;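 active = at least 20% inhibition of 6-phosphogluconate dehydrogenase activity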); conditions: recombinant 6PGD, NADPH absorbance 341 nm; at 10 µM; stronger effect = higher value
# [10] = modulation of C. elegans fzo-1 (AID 1259413; call rule not given here;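 note: fzo-1 mutant C. elegans worms in liquid wells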); conditions: C. elegans fzo-1 modulator screen, mean read-out; stronger effect = higher value
# [11] = differential killing of epithelial or mesenchymal cells, primary screen, imaging, PC-3E GFP, TEM4-18 mCherry, co-culture (AID 1345086;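 active = compounds killing one labelled cell type while sparing the other, by normalised counts and ratio limits, not self-fluorescent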;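 for all read-outs here: cells exposed to compound for 72 h before imaging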;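 for red/green cell ratio (normalised): normalised mesenchymal count divided by normalised epithelial count so high means epithelial killing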); conditions: imaging cell counts, at 1 µM; for red/green cell ratio (normalised): actives lie on both sides, counts scaled to control wells, 1 = unselective
# [12] = survival rescue of mitochondrial mutant cells in low glucose, primary screen, MELAS cybrids, Rieske KO mouse fibroblasts, CellTiter-Glo (AID 1508586;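 active = mean z-score across replicates of 1.96 or higher in either the MELAS or the Rieske mutant cell line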;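 note: z relative to plate mean and SD of compound and empty wells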)
# [13] = ovarian cancer cell viability with rucaparib, profiling panel, oncology-focused library, rucaparib conditional (AID 1508598); conditions: patient-derived ovarian cancer cells, CellTiter-Glo viability, 144 h, stronger effect = lower value
# [14] = target: NAD(+) hydrolase SARM1 (Homo sapiens) (UniProt Q6SZW1); test: SARM1 TIR NADase inhibitors, cell lysate, NAD-Glo luminescence (AID 1508614;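 active = compound whose remaining NAD level is above about 45 nM, limit read from the data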;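 note: higher remaining NAD means stronger inhibition of SARM1 NADase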); conditions: SAM-TIR HEK293T lysate NADase, at 1 µM, stronger effect = higher value
# [15] = target: Mitogen-activated protein kinase 7 (Homo sapiens) (UniProt Q13164); test: ERK5 transactivation activators in reporter cells, primary screen, cell-based, HTS (AID 1508626;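 active = luciferase signal above three times the same-plate solvent-only control wells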;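 note: luciferase driven by Gal4-ERK5 fusion binding five Gal4 sites before minimal TATA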); conditions: HeLa Gal4-ERK5 transactivation, 18 h, at 5 µM, stronger effect = higher value
# F380Y = test: modulators of BK channel variants, profiling panel, selectivity assay, cell-based, U2OS BacMam, thallium flux, beta subunits (AID 1259406;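 active = thallium flux through the channel raised or lowered by more than 3 SD from vehicle-only wells, actives on both sides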;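 note: initial slope of Thallos dye fluorescence rise after thallium is added; log ratio against the mean of 0.3% DMSO vehicle wells on the same plate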); conditions: at 30 µM
# F380Y/beta1 = test: as above; conditions: at 30 µM
# F380Y/beta2Delta = test: as above; conditions: at 30 µM
# [16] = sensitizers of A549 cells to miR-34 induction, primary screen, imaging, A549 dox-inducible miR-34, nuclei and caspase counts (AID 1347080;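 active = compounds whose cell count with miR-34 switched on is under 0.7 times the count with it off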); conditions: A549 miR-34 inducible, Hoechst nuclei count, 48 h
# [17] = measured here: epithelial PC-3E GFP cell survival
# [18] = measured here: mesenchymal TEM4-18 mCherry cell survival
# [19] = MELAS cybrid survival, CellTiter-Glo 48 h, stronger effect = higher value
# [20] = Rieske KO mouse fibroblast survival, CellTiter-Glo 72 h
# 6-phosphogluconate dehydrogenase, decarboxylating (Homo sapiens), sequence (P52209 whole entry, looked up): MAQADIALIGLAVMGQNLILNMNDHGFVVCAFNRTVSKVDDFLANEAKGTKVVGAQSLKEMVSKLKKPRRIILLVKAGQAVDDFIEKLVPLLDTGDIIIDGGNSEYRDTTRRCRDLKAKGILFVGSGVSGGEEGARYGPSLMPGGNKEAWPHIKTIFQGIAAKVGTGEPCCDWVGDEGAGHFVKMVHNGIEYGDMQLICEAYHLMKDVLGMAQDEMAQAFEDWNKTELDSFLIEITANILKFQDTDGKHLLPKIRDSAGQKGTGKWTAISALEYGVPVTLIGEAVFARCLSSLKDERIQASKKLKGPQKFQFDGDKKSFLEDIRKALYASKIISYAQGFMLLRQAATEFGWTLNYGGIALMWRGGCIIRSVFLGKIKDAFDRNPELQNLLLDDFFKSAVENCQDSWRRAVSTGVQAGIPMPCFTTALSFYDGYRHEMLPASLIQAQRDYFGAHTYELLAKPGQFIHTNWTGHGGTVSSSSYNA
# NAD(+) hydrolase SARM1 (Homo sapiens), sequence (Q6SZW1 whole entry, looked up, the tested form may be a part): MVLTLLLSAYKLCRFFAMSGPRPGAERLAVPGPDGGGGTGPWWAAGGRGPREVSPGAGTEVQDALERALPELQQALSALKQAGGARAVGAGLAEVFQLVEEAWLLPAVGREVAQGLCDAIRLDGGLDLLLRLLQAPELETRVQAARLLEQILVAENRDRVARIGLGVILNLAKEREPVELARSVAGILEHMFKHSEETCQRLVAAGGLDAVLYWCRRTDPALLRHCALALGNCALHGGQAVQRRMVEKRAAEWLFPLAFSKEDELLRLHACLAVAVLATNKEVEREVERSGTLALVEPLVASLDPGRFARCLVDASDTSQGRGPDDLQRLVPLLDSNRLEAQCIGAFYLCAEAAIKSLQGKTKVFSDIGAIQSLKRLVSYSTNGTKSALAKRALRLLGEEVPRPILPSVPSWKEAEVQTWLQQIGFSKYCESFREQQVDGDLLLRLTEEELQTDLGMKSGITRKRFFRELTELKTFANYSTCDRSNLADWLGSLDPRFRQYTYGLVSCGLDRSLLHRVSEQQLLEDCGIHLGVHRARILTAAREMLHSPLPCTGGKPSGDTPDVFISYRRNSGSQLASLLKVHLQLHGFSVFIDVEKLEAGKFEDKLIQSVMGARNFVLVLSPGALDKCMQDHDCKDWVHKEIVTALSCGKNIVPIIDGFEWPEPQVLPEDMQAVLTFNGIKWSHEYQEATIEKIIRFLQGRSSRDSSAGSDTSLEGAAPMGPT
# Mitogen-activated protein kinase 7 (Homo sapiens), sequence (Q13164 whole entry, looked up, the tested form may be a part): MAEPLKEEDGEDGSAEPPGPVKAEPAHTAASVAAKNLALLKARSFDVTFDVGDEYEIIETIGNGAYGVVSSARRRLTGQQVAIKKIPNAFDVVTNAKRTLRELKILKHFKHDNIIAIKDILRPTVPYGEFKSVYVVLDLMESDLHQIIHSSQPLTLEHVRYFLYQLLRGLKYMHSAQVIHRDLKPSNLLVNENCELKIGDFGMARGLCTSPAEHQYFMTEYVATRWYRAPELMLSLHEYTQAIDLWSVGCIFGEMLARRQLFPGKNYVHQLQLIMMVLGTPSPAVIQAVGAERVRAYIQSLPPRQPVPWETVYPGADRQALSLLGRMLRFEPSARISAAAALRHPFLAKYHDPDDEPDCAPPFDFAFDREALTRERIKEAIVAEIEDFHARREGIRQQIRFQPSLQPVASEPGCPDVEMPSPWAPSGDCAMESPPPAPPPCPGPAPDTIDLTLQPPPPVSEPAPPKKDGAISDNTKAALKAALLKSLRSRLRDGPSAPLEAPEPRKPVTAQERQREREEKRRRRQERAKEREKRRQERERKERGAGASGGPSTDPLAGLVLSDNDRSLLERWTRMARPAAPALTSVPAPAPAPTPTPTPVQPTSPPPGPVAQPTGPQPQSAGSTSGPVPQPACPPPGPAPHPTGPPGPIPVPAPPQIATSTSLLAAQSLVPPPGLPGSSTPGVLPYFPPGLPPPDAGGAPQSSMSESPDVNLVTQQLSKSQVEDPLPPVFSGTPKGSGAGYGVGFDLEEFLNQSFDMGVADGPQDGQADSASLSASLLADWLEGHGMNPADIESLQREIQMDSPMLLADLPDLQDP
smiles,measurement,setting,value
CC1=C(/C=C/C(C)=C/C=C/C(C)=C/C(=O)O)C(C)(C)CCC1,nuclear beta-catenin stimulation,[1]; at 10 µM,8.6% (inactive)
same,nuclear beta-catenin stimulation,"[1]; stimulation, at 2 µM",8.1%
same,insulin secretion stimulation,[2],1.8% (inactive)
same,viability decrease,[3],102% (active)
same,tube area decrease,[4],-33.9% (inactive)
same,GLP1 secretion stimulation,[5],14.4% (inactive)
same,inhibition of viability,[6],102% (active)
same,viability decrease (inhibition),[7],142% (active)
same,viability decrease (inhibition),[8],104% (active)
same,inhibition,[9],-0.523% (inactive)
same,mean signal,[10],223 (inactive)
same,red/green cell ratio (normalised),[11],0.69 (inactive)
same,normalised cell number,[11]; [17],1.34
same,normalised cell number,[11]; [18],0.93
same,z-score,[12]; [19],-0.0661 (inactive) and 0.992 (inactive)
same,z-score,[12]; [20],0.0426 and 0.864
same,viability,"[13]; at 0.000305 µM, OCI-C5x cells, with rucaparib 10 µM, 100% = cells with rucaparib alone",106% (inactive)
same,viability,"[13]; at 0.000305 µM, OCI-C5x cells, without rucaparib",135% (inactive)
same,viability,"[13]; at 0.000305 µM, OCI-P5x cells, with rucaparib 20 µM, 100% = cells with rucaparib alone",102% (inactive)
same,viability,"[13]; at 0.000305 µM, OCI-P5x cells, without rucaparib",120% (inactive)
same,viability,"[13]; at 0.00122 µM, OCI-C5x cells, with rucaparib 10 µM, 100% = cells with rucaparib alone",106% (inactive)
same,viability,"[13]; at 0.00122 µM, OCI-C5x cells, without rucaparib",121% (inactive)
same,viability,"[13]; at 0.00122 µM, OCI-P5x cells, with rucaparib 20 µM, 100% = cells with rucaparib alone",105% (inactive)
same,viability,"[13]; at 0.00122 µM, OCI-P5x cells, without rucaparib",119% (inactive)
same,viability,"[13]; at 0.00488 µM, OCI-C5x cells, with rucaparib 10 µM, 100% = cells with rucaparib alone",124% (inactive)
same,viability,"[13]; at 0.00488 µM, OCI-C5x cells, without rucaparib",115% (inactive)
same,viability,"[13]; at 0.00488 µM, OCI-P5x cells, with rucaparib 20 µM, 100% = cells with rucaparib alone",108% (inactive)
same,viability,"[13]; at 0.00488 µM, OCI-P5x cells, without rucaparib",120% (inactive)
same,viability,"[13]; at 0.0195 µM, OCI-C5x cells, with rucaparib 10 µM, 100% = cells with rucaparib alone",106% (inactive)
same,viability,"[13]; at 0.0195 µM, OCI-C5x cells, without rucaparib",111% (inactive)
same,viability,"[13]; at 0.0195 µM, OCI-P5x cells, with rucaparib 20 µM, 100% = cells with rucaparib alone",104% (inactive)
same,viability,"[13]; at 0.0195 µM, OCI-P5x cells, without rucaparib",115% (inactive)
same,viability,"[13]; at 0.0781 µM, OCI-C5x cells, with rucaparib 10 µM, 100% = cells with rucaparib alone",103% (inactive)
same,viability,"[13]; at 0.0781 µM, OCI-C5x cells, without rucaparib",122% (inactive)
same,viability,"[13]; at 0.0781 µM, OCI-P5x cells, with rucaparib 20 µM, 100% = cells with rucaparib alone",101% (inactive)
same,viability,"[13]; at 0.0781 µM, OCI-P5x cells, without rucaparib",115% (inactive)
same,viability,"[13]; at 0.313 µM, OCI-C5x cells, with rucaparib 10 µM, 100% = cells with rucaparib alone",103% (inactive)
same,viability,"[13]; at 0.313 µM, OCI-C5x cells, without rucaparib",114% (inactive)
same,viability,"[13]; at 0.313 µM, OCI-P5x cells, with rucaparib 20 µM, 100% = cells with rucaparib alone",98.8% (active)
same,viability,"[13]; at 0.313 µM, OCI-P5x cells, without rucaparib",109% (inactive)
same,viability,"[13]; at 1.25 µM, OCI-C5x cells, with rucaparib 10 µM, 100% = cells with rucaparib alone",101% (inactive)
same,viability,"[13]; at 1.25 µM, OCI-C5x cells, without rucaparib",115% (inactive)
same,viability,"[13]; at 1.25 µM, OCI-P5x cells, with rucaparib 20 µM, 100% = cells with rucaparib alone",92.2% (active)
same,viability,"[13]; at 1.25 µM, OCI-P5x cells, without rucaparib",105% (inactive)
same,viability,"[13]; at 5 µM, OCI-C5x cells, with rucaparib 10 µM, 100% = cells with rucaparib alone",101% (inactive)
same,viability,"[13]; at 5 µM, OCI-C5x cells, without rucaparib",104% (inactive)
same,viability,"[13]; at 5 µM, OCI-P5x cells, with rucaparib 20 µM, 100% = cells with rucaparib alone",93.6% (active)
same,viability,"[13]; at 5 µM, OCI-P5x cells, without rucaparib",99.6% (active)
same,remaining NAD,[14],10 nM (inactive)
same,luciferase signal,[15],20 AU (inactive)
same,log fold change Tl+ flux,F380Y,0.0395 (inactive)
same,log fold change Tl+ flux,F380Y/beta1,0.0141 (inactive)
same,log fold change Tl+ flux,F380Y/beta2Delta,-0.0201 (inactive)
CCOC(=O)C1=C(C)NC(C)=C(C(=O)OC)C1c1cccc([N+](=O)[O-])c1 (stereo not drawn),nuclear beta-catenin stimulation,[1]; at 10 µM,-0.1% (inactive)
same,nuclear beta-catenin stimulation,"[1]; stimulation, at 2 µM",1.2%
same,insulin secretion stimulation,[2],2.2% (inactive)
same,viability decrease,[3],58.2% (active)
same,tube area decrease,[4],23.7% (inactive)
same,GLP1 secretion stimulation,[5],-0.6% (inactive)
same,inhibition of viability,[6],75.7% (active)
same,viability decrease (inhibition),[7],52.4% (active)
same,viability decrease (inhibition),[8],40.9% (inactive)
same,inhibition,[9],2.14% (inactive)
same,mean signal,[10],230 (inactive)
same,red/green cell ratio (normalised),[11],1.19 (inactive)
same,normalised cell number,[11]; [17],1.11
same,normalised cell number,[11]; [18],1.31
same,z-score,[12]; [19],-0.48 (inactive) and 1.38 (inactive) and -0.0841 (inactive)
same,z-score,[12]; [20],0.0141 and 0.8 and 0.442
same,remaining NAD,[14],10 nM (inactive)
same,log fold change Tl+ flux,F380Y,0.00482 (inactive)
same,log fold change Tl+ flux,F380Y/beta1,-0.0255 (inactive)
same,log fold change Tl+ flux,F380Y/beta2Delta,-0.0689 (inactive)
NS(=O)(=O)c1cc2c(cc1C(F)(F)F)NC(Cc1ccccc1)NS2(=O)=O (stereo not drawn),nuclear beta-catenin stimulation,[1]; at 10 µM,0.1% (inactive)
same,nuclear beta-catenin stimulation,"[1]; stimulation, at 2 µM",1.7%
same,insulin secretion stimulation,[2],0.8% (inactive)
same,viability decrease,[3],-5.2% (inactive)
same,tube area decrease,[4],-25.6% (inactive)
same,GLP1 secretion stimulation,[5],1.6% (inactive)
same,inhibition of viability,[6],-9.63% (inactive)
same,viability decrease (inhibition),[7],18.1% (inactive)
same,viability decrease (inhibition),[8],-18.1% (inactive)
same,inhibition,[9],-18.8% (inactive)
same,mean signal,[10],239 (inactive)
same,red/green cell ratio (normalised),[11],1.09 (inactive)
same,normalised cell number,[11]; [17],1.12
same,normalised cell number,[11]; [18],1.22
same,fold change,"[16]; stronger effect = lower value, cell number ratio, induced over uninduced",0.994 (inactive) and 0.853 (inactive) and 0.857 (inactive)
same,fold change,[16]; measured here: relative caspase fold change +Dox/-Dox,3.31 and 1.41 and 3.71
same,cell count,"[16]; measured here: total cells with miR-34 induction, stronger effect = lower value",10000 and 8170 and 11600
same,cell count,[16]; measured here: total cells without miR-34 induction,10100 and 9580 and 13500
same,z-score,[12]; [19],0.478 (inactive)
same,z-score,[12]; [20],-0.203
same,remaining NAD,[14],10 nM (inactive)
same,luciferase signal,[15],36 AU (inactive)
same,log fold change Tl+ flux,F380Y,0.0508 (inactive)
same,log fold change Tl+ flux,F380Y/beta1,-0.0798 (inactive)
same,log fold change Tl+ flux,F380Y/beta2Delta,0.0485 (inactive)

# Reference: PubChem BioAssay
